The results in this text go back to PubChem BioAssay AID624331 (National Center for Advancing Translational Sciences (NCATS), 2012).

Results filed as inconclusive are left out. Entries that show only a call come without a potency. Active and inactive are the calls of the source. The call rests on the fitted dose curve; in most records, active means well fitted activation curve with a large enough effect; inconclusive means small, poorly fitted or top-dose-only effect; inactive means no such curve, though single readings can be large or run the other way.

The test can be described thus: qHTS assay for re-activators of p53 using a Luc reporter: Hit Validation with no p53 Expressed. The following applies: p53-null cells, luciferase reporter counter-screen; series mostly up to 46.1 µM. The gist of the method:
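Without p53 expression, cells (1000/well, Opti-MEM + 10% FBS) were exposed 24 h at 37 deg C to compounds in a 1:5 series from 10 mM stock (top 46.1 µM in well). Luminescent signal read 10 min after Amplite addition; actives flag unspecific activation.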
For `COCCCN=C(c1ccco1)n1c(=S)nc(-c2ccco2)n(CCCOC)c1=S`, the Potency entry is “inactive”.

With `c1ccc(-n2ncc3c(N4CCCCC4)ncnc32)cc1`, the Potency result was “inactive”.

In the case of `Cc1cccc(Nc2nc(N3CCOCC3)nc(N3CCOCC3)n2)c1`, the Potency result was “inactive”.

For the compound `C#CCn1c(=NC(=O)c2cccs2)sc2cccc(OCC)c21`, the Potency entry is “inactive”.

For the compound `Fc1cc(NCc2ccccc2)nc(NCc2ccccc2)n1`, the Potency result is “inactive”.

`CCOCCCNc1nc2c([nH]1)c(=O)n(C)c(=O)n2C`: the Potency result is “inactive”.

In the case of `O=c1nc2sc3ccccc3n2c(=O)n1-c1cccc(Cl)c1`, the Potency result was “inactive”.

Turning to `Cc1cccc(NC(=O)Nc2ccc(C)cc2Br)c1`, the Potency result was “inactive”.

As to `CC1CCCN(C(=O)CN2C(=O)c3ccccc3S2(=O)=O)C1` (stereo not given), the Potency entry was “inactive”.

In the case of `Cc1cc(N2CCCCC2)n2ncc(-c3ccc(Cl)cc3)c2n1`, the Potency result was “inactive”.

As to `CC(=O)c1cccc(NS(=O)(=O)N(C)C)c1`, the Potency entry is “inactive”.

In the case of `c1ccc2c(c1)CCN(c1nc3cc4c(cc3s1)OCO4)C2`, the Potency entry was “inactive”.

Take `O=C(Cn1cc2c(n1)CCCCC2)NC1CCCCCC1`: the Potency result is “inactive”.

In the case of `Cc1ccc2nc(C(F)(F)F)c(C#N)c(N)c2c1`, the Potency entry is “inactive”.

As for `CC(C)N1C(=O)CN(C2CCCCCC2)C(=O)C1c1ccccc1F` (stereo not given), the Potency entry was “inactive”.

In the case of `CS(=O)(=O)n1nc(-c2ccc(Cl)cc2)nc1SCc1ccccc1`, the Potency entry is “inactive”.

Consider `CCn1c(=O)c2ccccc2n(Cc2ccccc2C)c1=O`, for which the Potency result is “inactive”.

On to `O=C(Nc1ccc(Br)cn1)c1cccc(-c2cc3ccccc3oc2=O)c1`, for which the Potency entry was “inactive”.

For the compound `CCOC(=O)c1cccc(C2=CC(=O)C[C@H](c3ccc(OC)cc3)C2)c1`, the Potency entry is “inactive”.

As for `COc1ccc(S(=O)(=O)NC2CC(C)(C)NC(C)(C)C2)c2ccccc12`, the Potency result is “inactive”.
